Measurements taken from PMC7819943, “Rice protein-binding microarrays: a tool to detect cis-acting elements near promoter regions in rice”.
The full ranking holds about 68,000 sequences; the median of “fluorescence intensity (a.u.)” is about 9,100, and the highest 2% start at about 16,000. Many of the other results were omitted from the sample, so the highest values are more common in it than they were.

Each sequence was assayed against OsWRKY34 (Oryza sativa, UniProt Q0JBA9 1-250) (assay: protein-binding microarray (RPBM); PBS, 2% BSA, 51.3 ng/ul salmon testes DNA, 50 uM zinc acetate, 200 nM TF, 25 C, 1 h; high values mean tight binding). Conditions: protein: recombinant; tags: N-terminal polyhistidine and DsRed monomer fusion (pET32a); label: CyDye5-dUTP incorporated in the synthesized complementary strand; 3' TTTTT single-stranded linker to array surface; dsDNA, one strand shown.
In short: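 Using Ni–NTA, transcription factors fused N-terminally to polyhistidine and DsRed were purified after expression in E. coli BL21-CodonPlus. These were incubated at 200 nM with a blocked, double-stranded custom Agilent array for 1 h at 25 °C in a buffer containing 50 µM zinc acetate, and the array was washed. The binding signal is per-feature fluorescence intensity (arbitrary units) on an Axon 4000B scanner.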

OsWRKY34, sequence (Q0JBA9 entry or part of it): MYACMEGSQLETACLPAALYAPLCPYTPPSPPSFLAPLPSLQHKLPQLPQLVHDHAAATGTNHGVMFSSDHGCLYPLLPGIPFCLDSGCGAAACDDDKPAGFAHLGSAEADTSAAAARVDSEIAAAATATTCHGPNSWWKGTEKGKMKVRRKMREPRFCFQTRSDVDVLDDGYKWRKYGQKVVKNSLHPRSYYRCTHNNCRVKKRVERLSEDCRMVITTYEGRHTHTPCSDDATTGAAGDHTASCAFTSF

**Q.** How did the binding signal turn out when “GCGAACTCCGAGCGCGGAGGTTGAGGCGGCGGCGAGCGTGCGGAGTCACCTAGTGCAG” was run?
**A.** 9820 fluorescence intensity (a.u.)

**Q.** “ATATATGTTCTCTTAGTGTCTTTATTTTTAATATTTTTAACGGAGTCACCTAGTGCAG” was tested. Which binding signal did it give?
**A.** 8530 fluorescence intensity (a.u.)

**Q.** How did the binding signal turn out when “ATCTTTGACGTCGTTGACTTTTAAAAAAATGTTTGACCGTCGGAGTCACCTAGTGCAG” was run?
**A.** 22300 fluorescence intensity (a.u.)

**Q.** For “TCGAGAGGTGGGGAGGGGAGGGGAGCAGAGGGCGGCATCGCGGAGTCACCTAGTGCAG”, which binding signal is on record?
**A.** 18600 fluorescence intensity (a.u.)

**Q.** With “TTTTTTAATAGATGACGCCGTTGACCTTTTCTCACATGTTCGGAGTCACCTAGTGCAG” as the sequence, how does the binding signal read?
**A.** 15100 fluorescence intensity (a.u.)

**Q.** How did the binding signal turn out when “AAGGACCCAGCTGTTCGCCACGTGTGCGTGTTGACTTCCACGGAGTCACCTAGTGCAG” was run?
**A.** 9780 fluorescence intensity (a.u.)

**Q.** With “CTGCCGAAGCAACGGATCTGAATCTACGTACCGAGCTTGTCGGAGTCACCTAGTGCAG” as the sequence, how does the binding signal read?
**A.** 64600 fluorescence intensity (a.u.)

**Q.** How did the binding signal turn out when “GATGCGGGTGAGGTGCCGCGCTGTGGGGAGAGAGGGTGGGCGGAGTCACCTAGTGCAG” was run?
**A.** 8560 fluorescence intensity (a.u.)

**Q.** Which binding signal does the source give for “CGTCTCGTTTCTCATCTCAAAATTTCGCGCCTCGTCGCCGCGGAGTCACCTAGTGCAG” here?
**A.** 8640 fluorescence intensity (a.u.)

**Q.** “CCGTTTTAAAATGTTTGACACCGTTGACTTTTTAGTACATCGGAGTCACCTAGTGCAG” was tested. Which binding signal did it give?
**A.** 26100 fluorescence intensity (a.u.)

**Q.** With “GAGCGGGGAGGCGGCGGATCTAGGGTTTGGTTGGGTTTTTCGGAGTCACCTAGTGCAG” as the sequence, how does the binding signal read?
**A.** 15300 fluorescence intensity (a.u.)

**Q.** For “GCCGATAGAGGCATGGGGTTTGTTCAGATTGATGTCATTTCGGAGTCACCTAGTGCAG”, which binding signal is on record?
**A.** 9370 fluorescence intensity (a.u.)

**Q.** For “GTGTATTTATGGTTTTTTTTTCAACGTTTGACCATCCGTTCGGAGTCACCTAGTGCAG”, which binding signal is on record?
**A.** 12300 fluorescence intensity (a.u.)

**Q.** “TTCAAATTGTTGCTGCTCTGTGCTAGCCTTTTCATATTGACGGAGTCACCTAGTGCAG” was tested. Which binding signal did it give?
**A.** 9110 fluorescence intensity (a.u.)

**Q.** Which binding signal does the source give for “TTGGGAGGGATGGGGCGGTGGTTAGGGGATGAGCGGAGGACGGAGTCACCTAGTGCAG” here?
**A.** 13200 fluorescence intensity (a.u.)

**Q.** For “GGCGGCGGAGGAGGAGGAGGCGCGAGGGGAGGCGAGCATGCGGAGTCACCTAGTGCAG”, which binding signal is on record?
**A.** 8150 fluorescence intensity (a.u.)

**Q.** How did the binding signal turn out when “AAAATCTCCTACTAGCTCACTTCACAATGGATCAAACAAACGGAGTCACCTAGTGCAG” was run?
**A.** 8230 fluorescence intensity (a.u.)

**Q.** How did the binding signal turn out when “GGCCCACCGTCGCACTCGCGCCTTCCGCTGCTCCGTTGCCCGGAGTCACCTAGTGCAG” was run?
**A.** 8880 fluorescence intensity (a.u.)

**Q.** For “TATTGACTTTGGTCAAAGTCAAACTGTTTTAAATTTCACTCGGAGTCACCTAGTGCAG”, which binding signal is on record?
**A.** 10500 fluorescence intensity (a.u.)

**Q.** With “AATGTTTGACGCCGTTGACTTTTTTAAAAATGTTTGGCCGCGGAGTCACCTAGTGCAG” as the sequence, how does the binding signal read?
**A.** 29800 fluorescence intensity (a.u.)

**Q.** Which binding signal does the source give for “TTGACACCATTGACTTTTTTAAACATGTTTGACCGTTCGTCGGAGTCACCTAGTGCAG” here?
**A.** 15100 fluorescence intensity (a.u.)

**Q.** Which binding signal does the source give for “CCCCAGCCCAGTTGGGCCCAAACTGTCCATTCCAGCCATCCGGAGTCACCTAGTGCAG” here?
**A.** 8330 fluorescence intensity (a.u.)

**Q.** Which binding signal does the source give for “AGATTTTTTTGAACTTTCTGTCTGGGTCGGCTGTTTGTGTCGGAGTCACCTAGTGCAG” here?
**A.** 10500 fluorescence intensity (a.u.)

**Q.** Which binding signal does the source give for “GAGGTCCCGTCGCTCCGGCGAGCTCCCGCCATCCGCCTCGCGGAGTCACCTAGTGCAG” here?
**A.** 8630 fluorescence intensity (a.u.)

**Q.** For “GCTTGCCAACTTGTCCCAAATTTCCTTCGGCGTTTTTTCACGGAGTCACCTAGTGCAG”, which binding signal is on record?
**A.** 10800 fluorescence intensity (a.u.)

**Q.** With “GACGCCGTTGACTTTTTATCACATATTTGACCGTTCGTCTCGGAGTCACCTAGTGCAG” as the sequence, how does the binding signal read?
**A.** 20400 fluorescence intensity (a.u.)

**Q.** With “TATTTTCCTACCATTTGATTTATTGTTAAATATACTTTTTCGGAGTCACCTAGTGCAG” as the sequence, how does the binding signal read?
**A.** 10200 fluorescence intensity (a.u.)

**Q.** For “CTATATTCGAGGGAGTCCTTGTGGACTTTTTCCTTCTTTCCGGAGTCACCTAGTGCAG”, which binding signal is on record?
**A.** 9390 fluorescence intensity (a.u.)

**Q.** With “AGCGATGGTGGTGGTGGTGGTGGTGGTGGCTGGGTTGCTTCGGAGTCACCTAGTGCAG” as the sequence, how does the binding signal read?
**A.** 28200 fluorescence intensity (a.u.)

**Q.** How did the binding signal turn out when “GGTGTGTTTGGCAAATGAGTTATGAGAGGTGTGATTGTTACGGAGTCACCTAGTGCAG” was run?
**A.** 8860 fluorescence intensity (a.u.)

**Q.** With “TTGACATAAATTTTCAACCAACCCGTTGTTTTTGTTTTACCGGAGTCACCTAGTGCAG” as the sequence, how does the binding signal read?
**A.** 9250 fluorescence intensity (a.u.)

**Q.** For “TGTTTGACGCCGTTGACTTTTTAGCACATGTTTGACCGTTCGGAGTCACCTAGTGCAG”, which binding signal is on record?
**A.** 43600 fluorescence intensity (a.u.)

**Q.** With “TCGGATACGAGTTTGATTCTCATCCTCCTTCATTTATATTCGGAGTCACCTAGTGCAG” as the sequence, how does the binding signal read?
**A.** 8320 fluorescence intensity (a.u.)

**Q.** “GATCCTATCATTTTCAACGATGTTAAATCGTCACAGGCTTCGGAGTCACCTAGTGCAG” was tested. Which binding signal did it give?
**A.** 8310 fluorescence intensity (a.u.)

**Q.** With “ATTCCGCGCGCCGCCGCCGTCGCCGCCGCCGACGTCGCCGCGGAGTCACCTAGTGCAG” as the sequence, how does the binding signal read?
**A.** 8920 fluorescence intensity (a.u.)

**Q.** How did the binding signal turn out when “GGCATCCTACACTCTAGCTAGCCCACAGTCCGCTGCCGGCCGGAGTCACCTAGTGCAG” was run?
**A.** 8790 fluorescence intensity (a.u.)

**Q.** For “GTTAACTTTTTAGAACATGTTTGACCGTTCGTCTTATTCACGGAGTCACCTAGTGCAG”, which binding signal is on record?
**A.** 8930 fluorescence intensity (a.u.)

**Q.** How did the binding signal turn out when “CTTTCGCGTTTTCCTTGGGTTTGACAATGGGCTACATTGCCGGAGTCACCTAGTGCAG” was run?
**A.** 9400 fluorescence intensity (a.u.)

**Q.** How did the binding signal turn out when “TCGCCGGCGGAGGAGTTGGTGTGGAGAGGGCGGGGAGATGCGGAGTCACCTAGTGCAG” was run?
**A.** 9560 fluorescence intensity (a.u.)

**Q.** “TGGCGGATTGATCTGGAGGTGGGCTTGTTGGGGTTGCTGTCGGAGTCACCTAGTGCAG” was tested. Which binding signal did it give?
**A.** 18200 fluorescence intensity (a.u.)

**Q.** How did the binding signal turn out when “TTGGTGGCCTTTTCTCCCTTTTTTGCATGTGCTTTGCTCTCGGAGTCACCTAGTGCAG” was run?
**A.** 14100 fluorescence intensity (a.u.)

**Q.** With “GCAACTGCACATGTGCTTATTTAGTTTCTGCATTGGTCAACGGAGTCACCTAGTGCAG” as the sequence, how does the binding signal read?
**A.** 12200 fluorescence intensity (a.u.)
